Test results published in PubChem BioAssay AID1159580 (chemical genetic matrix, 2015).
The campaign covered roughly 5,500 compounds. About 2,000 (36%) were called active. Another 18% or so got no clear call; they are omitted. No stated cut-off is given here; in the data, active means normalized growth mostly below about 0.91 (no sharp cut-off); inconclusive means no clear call, values can overlap the other calls; inactive means mostly above about 0.92. The list shows a part of the results.

Experiment: chemical genetic growth profiling, strain panel (AID 1159580);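 further: tested at 20 µM; growth read once vehicle control cultures reached saturation at 30 °C; 1 = growth at the plate median or of vehicle wells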
Settings: growth OD

Measured: normalized growth

CN=C(N)NCCCC(N)C(=O)O (stereo unspecified)
inactive: S. cerevisiae deletion strains, locus YAL013W, strain DEP1, stronger effect = lower value 1.02 | S. cerevisiae deletion strains, locus YBR021W, strain FUR4, stronger effect = lower value 1.03 | S. cerevisiae deletion strains, locus YBR229C, strain ROT2, stronger effect = lower value 1.01 | S. cerevisiae deletion strains, locus YCL029C, strain bik1, stronger effect = lower value 0.996 | S. cerevisiae deletion strains, locus YDL035C, strain GPR1, stronger effect = lower value 1.04 | S. cerevisiae deletion strains, locus YDL074C, strain BRE1, stronger effect = lower value 1.05 | S. cerevisiae deletion strains, locus YDL101C, strain DUN1, stronger effect = lower value 1.03 | S. cerevisiae deletion strains, locus YDL134C, strain PPH21, stronger effect = lower value 1.01 | S. cerevisiae deletion strains, locus YDL185W, strain tfp1, stronger effect = lower value 1.02 | S. cerevisiae deletion strains, locus YDL192W, strain arf1, stronger effect = lower value 1.01 | S. cerevisiae deletion strains, locus YDR101C, strain arx1, stronger effect = lower value 1.01 | S. cerevisiae deletion strains, locus YDR150W, strain NUM1, stronger effect = lower value 1.02 | S. cerevisiae deletion strains, locus YDR162C, strain NBP2, stronger effect = lower value 1.03 | S. cerevisiae deletion strains, locus YDR318W, strain mcm21, stronger effect = lower value 1.04 | S. cerevisiae deletion strains, locus YDR388W, stronger effect = lower value 0.993 | S. cerevisiae deletion strains, locus YDR502C, strain sam2, stronger effect = lower value 1.01 | S. cerevisiae deletion strains, locus YEL061C, strain CIN8, stronger effect = lower value 1.01 | S. cerevisiae deletion strains, locus YER110C, stronger effect = lower value 0.997 | S. cerevisiae deletion strains, locus YER155C, strain BEM2, stronger effect = lower value 1.01 | S. cerevisiae deletion strains, locus YER167W, strain BCK2, stronger effect = lower value 1.05 | S. cerevisiae deletion strains, locus YGL078C, strain dbp3, stronger effect = lower value 1.01 | S. cerevisiae deletion strains, locus YGL086W, strain mad1, stronger effect = lower value 1.03 | S. cerevisiae deletion strains, locus YGL248W, strain PDE1, stronger effect = lower value 1.01 | S. cerevisiae deletion strains, locus YGR078C, strain PAC10, stronger effect = lower value 1.04 | S. cerevisiae deletion strains, locus YGR135W, strain pre9, stronger effect = lower value 1.02 | S. cerevisiae deletion strains, locus YGR229C, strain SMI1, stronger effect = lower value 1.05 | S. cerevisiae deletion strains, locus YGR252W, strain gcn5, stronger effect = lower value 1.17 | S. cerevisiae deletion strains, locus YHR030C, strain SLT2, stronger effect = lower value 1.01 | S. cerevisiae deletion strains, locus YHR079C, strain IRE1 (second series), stronger effect = lower value 0.995 | S. cerevisiae deletion strains, locus YHR094C, strain hxt1, stronger effect = lower value 0.986 | S. cerevisiae deletion strains, locus YHR129C, strain ARP1, stronger effect = lower value 1.01 | S. cerevisiae deletion strains, locus YHR200W, strain rpn10, stronger effect = lower value 1.02 | S. cerevisiae deletion strains, locus YIL066C, strain RNR3, stronger effect = lower value 1.03 | S. cerevisiae deletion strains, locus YIL073C, strain SPO22, stronger effect = lower value 1.09 | S. cerevisiae deletion strains, locus YIL125W, strain kgd1, stronger effect = lower value 1.01 | S. cerevisiae deletion strains, locus YIR030C, strain dcg1, stronger effect = lower value 0.997 | S. cerevisiae deletion strains, locus YJL095W, strain BCK1, stronger effect = lower value 1.02 | S. cerevisiae deletion strains, locus YJL134W, strain LCB3, stronger effect = lower value 1.02 | S. cerevisiae deletion strains, locus YJL168C, strain set2, stronger effect = lower value 0.987 | S. cerevisiae deletion strains, locus YJL187C, strain SWE1 (second series), stronger effect = lower value 1.02 | S. cerevisiae deletion strains, locus YJR043C, strain POL32, stronger effect = lower value 1.06 | S. cerevisiae deletion strains, locus YJR075W, strain HOC1, stronger effect = lower value 1.07 | S. cerevisiae deletion strains, locus YKL009W, strain mrt4, stronger effect = lower value 1.03 | S. cerevisiae deletion strains, locus YKL068W, stronger effect = lower value 1.01 | S. cerevisiae deletion strains, locus YKL085W, strain MDH1 (second series), stronger effect = lower value 1.03 | S. cerevisiae deletion strains, locus YKL085W, strain MDH1, stronger effect = lower value 1.03 | S. cerevisiae deletion strains, locus YKL190W, strain CNB1, stronger effect = lower value 1.02 | S. cerevisiae deletion strains, locus YKR001C, strain vps1, stronger effect = lower value 1.02 | S. cerevisiae deletion strains, locus YLR039C, strain RIC1, stronger effect = lower value 1.07 | S. cerevisiae deletion strains, locus YLR058C, strain SHM2, stronger effect = lower value 1.02 | S. cerevisiae deletion strains, locus YLR102C, strain apc9, stronger effect = lower value 0.986 | S. cerevisiae deletion strains, locus YLR262C, strain YPT6, stronger effect = lower value 1.1 | S. cerevisiae deletion strains, locus YLR268W, strain sec22, stronger effect = lower value 1.01 | S. cerevisiae deletion strains, locus YLR330W, strain CHS5, stronger effect = lower value 1.01 | S. cerevisiae deletion strains, locus YLR342W, strain FKS1 (second series), stronger effect = lower value 1.09 | S. cerevisiae deletion strains, locus YLR371W, strain rom2, stronger effect = lower value 0.975 | S. cerevisiae deletion strains, locus YLR418C, strain cdc73, stronger effect = lower value 1.01 | S. cerevisiae deletion strains, locus YML016C, strain PPZ1, stronger effect = lower value 1.02 | S. cerevisiae deletion strains, locus YML032C, strain rad52, stronger effect = lower value 1.05 | S. cerevisiae deletion strains, locus YML124C, strain tub3, stronger effect = lower value 1.01 | S. cerevisiae deletion strains, locus YMR078C, strain ctf18, stronger effect = lower value 1 | S. cerevisiae deletion strains, locus YMR223W, strain ubp8, stronger effect = lower value 1.04 | S. cerevisiae deletion strains, locus YMR263W, strain SAP30, stronger effect = lower value 1.04 | S. cerevisiae deletion strains, locus YMR307W, strain GAS1, stronger effect = lower value 1.14 | S. cerevisiae deletion strains, locus YNL067W, strain RPL9B, stronger effect = lower value 1.02 | S. cerevisiae deletion strains, locus YNL128W, strain TEP1, stronger effect = lower value 1.03 | S. cerevisiae deletion strains, locus YNL153C, strain GIM3, stronger effect = lower value 1.03 | S. cerevisiae deletion strains, locus YNL233W, strain BNI4, stronger effect = lower value 1.03 | S. cerevisiae deletion strains, locus YNL250W, strain rad50, stronger effect = lower value 1.02 | S. cerevisiae deletion strains, locus YNL271C, strain bni1, stronger effect = lower value 1.01 | S. cerevisiae deletion strains, locus YNL298W, strain CLA4, stronger effect = lower value 1.04 | S. cerevisiae deletion strains, locus YNL307C, strain MCK1, stronger effect = lower value 1.02 | S. cerevisiae deletion strains, locus YNL322C, strain KRE1, stronger effect = lower value 1.02 | S. cerevisiae deletion strains, locus YNR052C, strain pop2, stronger effect = lower value 1 | S. cerevisiae deletion strains, locus YOL006C, strain TOP1, stronger effect = lower value 1.05 | S. cerevisiae deletion strains, locus YOL012C, strain htz1 1.01 | S. cerevisiae deletion strains, locus YOL147C, strain pex11, stronger effect = lower value 0.995 | S. cerevisiae deletion strains, locus YOR061W, strain CKA2, stronger effect = lower value 1.02 | S. cerevisiae deletion strains, locus YOR069W, strain VPS5, stronger effect = lower value 1.01 | S. cerevisiae deletion strains, locus YOR136W, strain idh2, stronger effect = lower value 1.02 | S. cerevisiae deletion strains, locus YOR144C, strain elg1, stronger effect = lower value 1.01 | S. cerevisiae deletion strains, locus YOR184W, strain ser1, stronger effect = lower value 1.07 | S. cerevisiae deletion strains, locus YOR316C, strain cot1, stronger effect = lower value 0.99 | S. cerevisiae deletion strains, locus YPL055C, strain LGE1, stronger effect = lower value 1.1 | S. cerevisiae deletion strains, locus YPL241C, strain CIN2, stronger effect = lower value 1.02 | S. cerevisiae deletion strains, locus YPR119W, strain clb2, stronger effect = lower value 0.984 | S. cerevisiae deletion strains, locus YPR141C, strain kar3, stronger effect = lower value 1.02 | S. cerevisiae deletion strains, locus YPR163C, strain tif3, stronger effect = lower value 1 | S. cerevisiae deletion strains, locus YPR167C, strain met16, stronger effect = lower value 1.01 | S. cerevisiae deletion strains, strain wtn01, stronger effect = lower value 0.994 | S. cerevisiae strains, strain wild type, stronger effect = lower value 1.03
